# “And” between values parts separate entries of the source, which are not always exact repeats. Equal entries are not always repeated. Results filed as inconclusive are left out. Where a call stands in place of a potency, no number is given. Some structures have more than one record in an assay (separate samples or runs), and their calls can disagree. The source made the active and inactive calls. Unless noted, the call rests on the fitted dose curve; in most records, active means well fitted curve in the direction sought with a large enough effect in the repeat runs; inconclusive means weak or mixed curves; inactive means no such curve, though single readings can be large; an effect the other way counts as inactive or inconclusive.
# Tests used:
# [1] = qHTS assay to identify small molecule antagonists of the estrogen receptor alpha (ER-alpha) signaling pathway using the BG1 cell line in the presence of 0.1 nM 17-beta-estradiol - cell viability counter screen (AID 1259241); further: nearly all actives have a fitted effect of over 40% in size; further: potency means the concentration at half of the fitted maximal effect
# Method in brief: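 Following 5 days in phenol red-free medium with charcoal-stripped serum, VM7Luc4E2 cells received test compounds alongside 0.1 nM 17beta-estradiol (final) at 37C for 22 hr. Live cells were then quantified via protease-substrate fluorescence.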
# [2] = qHTS assay to identify small molecule antagonists of the androgen receptor (AR) signaling pathway using the MDA cell line in the presence of 0.5 nM R1881 - cell viability counter screen (AID 1259242); further: nearly all actives have a fitted effect of over 45% in size; further: potency means the concentration at half of the fitted maximal effect
# Method in brief: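 Steps: plate MDA-kb2 cells, rest 5 hr at 37C without CO2; pin in compounds in DMSO; add R1881 to 0.5 nM final; incubate 16 hr; add CellTiter-Fluor, 30 min; read fluorescence.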
# [3] = biological target: Androgen receptor (Homo sapiens) (UniProt P10275); assay: qHTS assay to identify small molecule antagonists of the androgen receptor (AR) signaling pathway using the MDA cell line in the presence of 0.5 nM R1881 (AID 1259243); further: nearly all actives have a fitted effect of over 50% in size; further: potency means the concentration at half of the fitted maximal effect
# Method in brief: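 Stably transfected MDA-kb2 cells express luciferase from an MMTV promoter bearing both AR and GR response elements. Compounds plus 0.5 nM R1881 (final) were incubated 16 hr at 37C without CO2, then luminescence measured.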
# [4] = qHTS assay to identify small molecule HDAC inhibitors - cell viability counter screen (AID 1259365); further: series mostly up to about 92 µM; nearly all actives have a fitted effect of over 50% in size
# Method in brief: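 HCT-116 wild-type, overnight attachment; 2hr drug exposure, 37C; CellTiter-Glo luminescent ATP readout after 30min RT.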
# [5] = qHTS assay to identify small molecule agonists of the sonic hedgehog signaling (Shh) pathway - cell viability counter screen (AID 1259366); further: nearly all actives have a fitted effect of over 50% in size; further: potency means the concentration at half of the fitted maximal effect
# Method in brief: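 Compounds in DMSO were pin-transferred onto 3T3 Gli1-Luc cells that had settled 4hr; plates then stood 24hr at 37C and 5% CO2. One hour before the end, CellTiter-Fluor was added and fluorescence recorded.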
# [6] = qHTS assay to identify small molecule agonists of the sonic hedgehog signaling (Shh) pathway (AID 1259368; calls by dose curve;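 further: NIH/3T3-derived 3T3Gli1-Luc cells carrying a stable Gli1-driven firefly luciferase reporter; series mostly up to about 92 µM; nearly all actives have a fitted effect of over 15% in size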)
# Method in brief: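 Cells of a mouse NIH/3T3 clone stably expressing luciferase under the Gli1 transcriptional response element are exposed to test chemicals for 24 hr at 37 C. Pathway activation is detected as a rise in luminescence.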
# [7] = biological target: Estrogen receptor beta (Homo sapiens) (UniProt Q92731); assay: qHTS assay to identify small molecule agonists of the estrogen receptor beta (ER-beta) signaling pathway (AID 1259377; active means well fitted activation curve with a large enough effect in the signal ratio in the repeat runs, not every such curve was filed as active; the % refers to the signal ratio)
# Method in brief: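 qHTS in ER-beta-UAS-bla HEK293T cells: 6 hr settling, then 16 hr compound at 37C, then LiveBLAzer substrate 2 h at RT before fluorescence reading.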
# [8] = biological target: Estrogen receptor beta (Homo sapiens) (UniProt Q92731); assay: qHTS assay to identify small molecule antagonists of the estrogen receptor beta (ER-beta) signaling pathway (AID 1259378; active means well fitted inhibition curve with a large enough effect in the signal ratio in the repeat runs, not every such curve was filed as active; the % refers to the signal ratio; further: potency means the concentration at half of the fitted maximal effect)
# Method in brief: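 Antagonist mode: compounds added to beta-lactamase reporter HEK293T ER-beta-UAS cells stimulated with E2 (1nM final), 16 hr at 37C. LiveBLAzer B/G FRET substrate, 2 hours room temperature, fluorescence read-out.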
# [9] = qHTS assay to identify small molecule agonists of the androgen receptor (AR) signaling pathway in the presence of an antagonist - cell viability counter screen (AID 1259379); further: nearly all actives have a fitted effect of over 25% in size; further: potency means the concentration at half of the fitted maximal effect;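 on activity change, negative = cytotoxicity: MDA-kb2 human breast cancer cells carrying an MMTV luciferase reporter; series mostly up to about 92 µM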
# Method in brief: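 Cytotoxicity is assessed by CellTiter-Fluor in MDA-kb2 cells carrying an MMTV-driven luciferase reporter. Cells receive 3.0uM nilutamide plus compounds at 15 concentrations and incubate 16 hr at 37C without CO2 before fluorescence reading.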
# [10] = qHTS assay to identify small molecule agonists of the estrogen receptor beta (ER-beta) signaling pathway - cell viability counter screen (AID 1259380); further: nearly all actives have a fitted effect of over 30% in size; further: potency means the concentration at half of the fitted maximal effect
# Method in brief: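 Cytotoxicity is measured in parallel with the reporter screen: after 16 hr compound exposure at 37C and a 2 hr LiveBLAzer step, CellTiter-Glo is added to the same ER-beta-UAS-bla HEK293T wells and luminescence read after 30 min.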
# [11] = qHTS assay to identify small molecule antagonists of the estrogen receptor beta (ER-beta) signaling pathway - cell viability counter screen (AID 1259382); further: nearly all actives have a fitted effect of over 55% in size; further: potency means the concentration at half of the fitted maximal effect;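 on activity change, negative = cytotoxicity: HEK293T cells carrying ER-beta-UAS-bla reporter stimulated with estradiol; series mostly up to about 92 µM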
# Method in brief: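 Cytotoxicity counter screen multiplexed with the beta-lactamase antagonist assay: GripTite HEK293T ER-beta-bla cells were treated 16 hr with test chemicals in the presence of 1nM 17-beta-estradiol, and viability was measured by CellTiter-Glo.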
# [12] = biological target: Estrogen receptor (Homo sapiens) (UniProt P03372); assay: qHTS assay to identify small molecule agonists of the estrogen receptor alpha (ER-alpha) signaling pathway in the presence of an antagonist (AID 1259383; calls by dose curve; further: top concentration of the series differs between compounds; nearly all actives have a fitted effect of over 15% in size)
# Method in brief: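 Agonist-mode confirmation in the presence of the ER antagonist ICI-182,780 at 10.0nM final. Breast-derived VM7Luc4E2 reporter cells were exposed to compounds for 22hr, and ERE-driven luciferase was quantified by luminescence.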
# [13] = qHTS assay to identify small molecule agonists or antagonists of the thyroid stimulating hormone receptor (TSHR) signaling pathway - wild type cell line counter screen (AID 1259384; calls by dose curve)
# Method in brief: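 Counter screen in untransfected Hek293: compounds (15-point titration, triplicate) plus phosphodiesterase inhibitor Ro20-1724 added after 18 h plating; 30 min RT. Intracellular cAMP via competitive d2/cryptate immunoassay, 1 h incubation.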
# [14] = biological target: Thyrotropin receptor (Homo sapiens) (UniProt P16473); assay: qHTS assay to identify small molecule antagonists of the thyroid stimulating hormone receptor (TSHR) signaling pathway (AID 1259385; calls by dose curve; further: nearly all actives have a fitted effect of over 20% in size; further: potency means the concentration at half of the fitted maximal effect)
# Method in brief: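 Antagonist mode: compound-treated TSHR-expressing HEK293 cells were stimulated with 1.5 ng/mL TSH (final) in presence of Ro20-1724 for 30 min at RT. HTRF cAMP detection after 1 h; each compound tested at 15 concentrations, triplicate.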
# [15] = biological target: Estrogen receptor (Homo sapiens) (UniProt P03372); assay: qHTS assay to identify small molecule antagonists of the estrogen receptor alpha (ER-alpha) signaling pathway using the BG1 cell line in the presence of 0.1 nM 17-beta-estradiol (AID 1259244); further: nearly all actives have a fitted effect of over 50% in size; further: potency means the concentration at half of the fitted maximal effect
# Method in brief: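 Antagonist mode: compounds in DMSO are pinned onto VM7Luc4E2 reporter cells, 0.1 nM final 17beta-estradiol is added, and after 22 h at 37C luciferase luminescence is measured with ONE-Glo.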
# [16] = qHTS assay to identify small molecule HDAC inhibitors (AID 1259364);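 further: wild-type HCT-116 cells with endogenous class I/II HDAC activity; top concentration of the series differs between compounds; nearly all actives have a fitted effect of over 45% in size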
# Method in brief: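 Cells (HCT-116, wild type) are seeded at 1,500 per well, incubated overnight, treated with compound in DMSO for 2 hr, then developed with HDAC-Glo I/II reagent for 30 min at room temperature.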
# [17] = qHTS assay to identify small molecule antagonists of the sonic hedgehog signaling (Shh) pathway - cell viability counter screen (AID 1259367); further: nearly all actives have a fitted effect of over 55% in size; further: potency means the concentration at half of the fitted maximal effect
# Method in brief: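 CellTiter-Fluor signal in conditioned medium-stimulated 3T3 Gli1-Luc cells, 23 hr compound exposure, 37C.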
# [18] = qHTS assay to identify small molecule antagonists of the sonic hedgehog signaling (Shh) pathway (AID 1259369; calls by dose curve; further: nearly all actives have a fitted effect of over 45% in size; further: potency means the concentration at half of the fitted maximal effect)
# Method in brief: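 Cells are plated and held 4hr at 37 C, compounds (DMSO) are pinned in, conditioned medium is added to stimulate the pathway, and after 24hr luciferase reagent is added for 30min before luminescence is read.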
# [19] = biological target: Androgen receptor (Homo sapiens) (UniProt P10275); assay: qHTS assay to identify small molecule agonists of the androgen receptor (AR) signaling pathway in the presence of an antagonist (AID 1259381; calls by dose curve; further: nearly all actives have a fitted effect of over 15% in size)
# Method in brief: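 Agonist-mode confirmation screen: human MDA-kb2 cells stably expressing luciferase under an MMTV promoter bearing AR and GR response elements, co-treated with 3.0uM nilutamide (final). Luminescence measured after 16hr compound incubation.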
# [20] = qHTS assay to identify small molecule phospholipidosis (PLD) inducers (AID 1259344; active means well fitted curve in the direction sought with a large enough effect; an effect the other way counts as inactive or inconclusive)
# Method in brief: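 Accumulated phospholipid, stained red by LipidTOX during 24 h compound treatment of HepG2 cells at 37 C, is quantified from images as pit number and intensity, normalised per cell using Hoechst-stained nuclei.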
# Sequence of Estrogen receptor beta (Homo sapiens) (Q92731 whole entry, looked up): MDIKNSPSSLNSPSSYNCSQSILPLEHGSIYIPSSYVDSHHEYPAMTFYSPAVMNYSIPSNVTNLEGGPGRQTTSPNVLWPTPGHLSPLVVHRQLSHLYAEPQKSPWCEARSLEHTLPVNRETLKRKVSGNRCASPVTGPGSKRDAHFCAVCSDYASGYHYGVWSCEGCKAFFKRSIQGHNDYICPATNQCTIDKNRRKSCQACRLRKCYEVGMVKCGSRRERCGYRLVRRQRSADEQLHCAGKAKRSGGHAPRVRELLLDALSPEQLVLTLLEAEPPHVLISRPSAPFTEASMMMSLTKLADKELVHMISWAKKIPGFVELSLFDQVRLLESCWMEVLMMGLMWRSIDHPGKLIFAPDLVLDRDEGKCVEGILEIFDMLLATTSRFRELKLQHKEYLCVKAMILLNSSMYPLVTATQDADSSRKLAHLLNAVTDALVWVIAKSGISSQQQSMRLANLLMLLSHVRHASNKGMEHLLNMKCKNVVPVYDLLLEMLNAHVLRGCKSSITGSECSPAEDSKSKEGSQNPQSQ
# Sequence of Thyrotropin receptor (Homo sapiens) (P16473 whole entry, looked up): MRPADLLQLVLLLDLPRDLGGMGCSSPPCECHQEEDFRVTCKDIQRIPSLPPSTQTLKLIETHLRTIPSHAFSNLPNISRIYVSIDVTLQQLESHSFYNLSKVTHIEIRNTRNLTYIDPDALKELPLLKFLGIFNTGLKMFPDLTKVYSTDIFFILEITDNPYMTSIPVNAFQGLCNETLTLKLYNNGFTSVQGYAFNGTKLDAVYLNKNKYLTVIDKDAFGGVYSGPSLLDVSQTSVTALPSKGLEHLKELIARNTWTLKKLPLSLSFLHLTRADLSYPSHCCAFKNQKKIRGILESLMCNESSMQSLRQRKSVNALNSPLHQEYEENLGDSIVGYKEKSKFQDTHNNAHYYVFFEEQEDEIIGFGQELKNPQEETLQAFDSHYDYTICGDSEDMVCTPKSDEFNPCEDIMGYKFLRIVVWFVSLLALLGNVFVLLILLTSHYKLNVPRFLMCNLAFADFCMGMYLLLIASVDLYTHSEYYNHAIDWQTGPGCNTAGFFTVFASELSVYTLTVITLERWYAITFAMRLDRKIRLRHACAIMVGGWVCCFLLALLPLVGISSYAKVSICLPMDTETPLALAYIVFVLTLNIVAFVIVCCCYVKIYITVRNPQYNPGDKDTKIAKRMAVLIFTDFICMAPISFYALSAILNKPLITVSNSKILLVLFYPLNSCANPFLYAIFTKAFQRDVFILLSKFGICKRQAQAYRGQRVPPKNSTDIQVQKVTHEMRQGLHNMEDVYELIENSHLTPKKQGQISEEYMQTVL
# Sequence of Androgen receptor (Homo sapiens) (P10275 whole entry, looked up): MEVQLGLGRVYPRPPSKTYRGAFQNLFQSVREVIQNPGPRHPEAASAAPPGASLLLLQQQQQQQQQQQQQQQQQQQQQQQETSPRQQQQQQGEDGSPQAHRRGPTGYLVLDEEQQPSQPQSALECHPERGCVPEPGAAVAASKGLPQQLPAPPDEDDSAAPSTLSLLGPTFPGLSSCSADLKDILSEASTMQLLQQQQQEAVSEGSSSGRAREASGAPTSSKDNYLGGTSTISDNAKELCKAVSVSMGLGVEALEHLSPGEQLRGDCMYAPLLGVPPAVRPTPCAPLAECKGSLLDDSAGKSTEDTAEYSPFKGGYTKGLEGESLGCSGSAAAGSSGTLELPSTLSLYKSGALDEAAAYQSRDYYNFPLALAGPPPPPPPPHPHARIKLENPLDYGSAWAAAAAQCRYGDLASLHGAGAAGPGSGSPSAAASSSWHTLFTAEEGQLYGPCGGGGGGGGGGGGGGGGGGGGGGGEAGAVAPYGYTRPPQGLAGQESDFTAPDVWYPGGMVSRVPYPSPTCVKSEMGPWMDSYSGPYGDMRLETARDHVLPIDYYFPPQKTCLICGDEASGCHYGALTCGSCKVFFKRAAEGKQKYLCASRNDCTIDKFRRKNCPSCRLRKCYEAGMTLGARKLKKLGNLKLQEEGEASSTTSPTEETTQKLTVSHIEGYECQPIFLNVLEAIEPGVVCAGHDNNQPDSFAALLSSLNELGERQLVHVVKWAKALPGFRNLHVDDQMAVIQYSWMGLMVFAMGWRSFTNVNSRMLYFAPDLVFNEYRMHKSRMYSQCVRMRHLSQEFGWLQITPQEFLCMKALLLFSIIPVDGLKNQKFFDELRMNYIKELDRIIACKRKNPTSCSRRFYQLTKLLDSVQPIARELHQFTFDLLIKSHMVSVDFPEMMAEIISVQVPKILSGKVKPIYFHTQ
# Sequence of Estrogen receptor (Homo sapiens) (P03372 whole entry, looked up): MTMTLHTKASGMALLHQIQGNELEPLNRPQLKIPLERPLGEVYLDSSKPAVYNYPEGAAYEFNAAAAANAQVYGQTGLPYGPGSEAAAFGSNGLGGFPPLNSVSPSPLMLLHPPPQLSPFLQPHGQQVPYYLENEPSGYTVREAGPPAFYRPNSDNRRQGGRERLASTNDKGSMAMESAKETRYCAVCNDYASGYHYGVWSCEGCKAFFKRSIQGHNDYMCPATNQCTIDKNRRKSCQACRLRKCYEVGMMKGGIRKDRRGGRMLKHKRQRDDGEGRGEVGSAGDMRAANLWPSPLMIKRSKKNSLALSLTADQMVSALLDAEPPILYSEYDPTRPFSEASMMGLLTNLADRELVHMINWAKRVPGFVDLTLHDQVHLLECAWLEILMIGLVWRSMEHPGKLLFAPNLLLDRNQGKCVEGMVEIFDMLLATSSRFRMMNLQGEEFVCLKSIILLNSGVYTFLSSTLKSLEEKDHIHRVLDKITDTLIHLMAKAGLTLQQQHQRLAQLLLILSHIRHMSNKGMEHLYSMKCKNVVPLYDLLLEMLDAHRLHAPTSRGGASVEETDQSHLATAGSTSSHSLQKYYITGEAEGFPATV
structure (smiles),measurement,setting,value
CCCCCCCc1ccc(O)cc1,Potency,[1],inactive
same,Potency,[2],inactive
same,Potency,[3],27.3 µM (active)
same,Potency,[4],inactive
same,Potency,[5],inactive
same,Potency,[6],inactive
same,Potency,[7],inactive
same,Potency,[8],54.5 µM (active)
same,Potency,[9],inactive
same,Potency,[10],54.5 µM (active)
same,Potency,[11],48.6 µM (active)
same,Potency,[12],inactive
same,Potency,[13],inactive
same,Potency,[14],inactive
O=NN(CCO)CCO,Potency,[1],inactive
same,Potency,[2],inactive
same,Potency,[3],inactive
same,Potency,[15],inactive
same,Potency,[16],inactive
same,Potency,[4],inactive
same,Potency,[5],inactive
same,Potency,[17],inactive
same,Potency,[6],inactive
same,Potency,[18],inactive
same,Potency,[7],inactive
same,Potency,[8],inactive
same,Potency,[9],inactive
same,Potency,[10],inactive
same,Potency,[19],inactive
same,Potency,[11],inactive
same,Potency,[12],inactive
same,Potency,[13],inactive
same,Potency,[14],inactive
O=S1OCC2C(CO1)C1(Cl)C(Cl)=C(Cl)C2(Cl)C1(Cl)Cl (configuration not stated),Potency,[1],inactive
same,Potency,[2],inactive
same,Potency,[3],48.6 µM (active) and 54.4 µM (active)
same,Potency,[15],inactive
same,Potency,[16],inactive
same,Potency,[4],inactive
same,Potency,[17],48.5 µM (active)
same,Potency,[6],inactive
same,Potency,[9],inactive
same,Potency,[10],48.5 µM (active)
same,Potency,[13],inactive
same,Potency,[14],inactive
O=C1C2(Cl)C3(Cl)C4(Cl)C(Cl)(Cl)C5(Cl)C3(Cl)C1(Cl)C5(Cl)C24Cl (configuration not stated),Potency,[1],inactive
same,Potency,[2],60.1 µM (active)
same,Potency,[3],inactive and 65.7 µM (active)
same,Potency,[16],inactive
same,Potency,[4],inactive
same,Potency,[17],37.9 µM (active) and 58.5 µM (active)
same,Potency,[6],inactive
same,Potency,[18],12 µM (active) and 29.3 µM (active)
same,Potency,[11],26.9 µM (active) and 58.5 µM (active)
same,Potency,[13],inactive
CCC[CH2][Sn]([CH2]CCC)([CH2]CCC)[O][Sn]([CH2]CCC)([CH2]CCC)[CH2]CCC,"activity change, negative = cytotoxicity",[1],-23.5% [at 8.39 µM] (inactive)
same,Potency,[2],0.533 µM (active)
same,Potency,[3],0.189 µM (active)
same,Potency,[15],0.377 µM (active)
same,"activity change, negative = inhibition",[16],2.24% [at 8.39 µM] (inactive)
same,Potency,[17],0.377 µM (active)
same,activity change,[6],"-10.2% [at 8.39 µM, stronger effect = higher value] (inactive)"
same,Potency,[18],212 nM (active)
same,activation,[7],-9.06% [at 8.39 µM] (inactive)
same,Potency,[9],0.475 µM (active)
same,Potency,[10],1.06 µM (active)
same,Potency,[11],1.19 µM (active)
same,activation,[12],-15.3% [at 8.39 µM] (inactive)
same,cAMP activity change,[13],"1.6% [at 8.39 µM, stronger effect = higher value] (inactive)"
same,"activity change, negative = inhibition",[14],0.334% [at 8.39 µM] (inactive)
CCOP(=S)(OCC)Oc1cc(C)nc(N(CC)CC)n1,Potency,[1],inactive
same,Potency,[2],inactive
same,Potency,[3],34.4 µM (active)
same,Potency,[16],inactive
same,Potency,[17],inactive
same,Potency,[6],inactive
same,Potency,[7],inactive
same,Potency,[8],inactive
same,Potency,[9],inactive
same,Potency,[10],inactive
same,Potency,[19],inactive
same,Potency,[11],inactive
same,Potency,[13],inactive
same,Potency,[14],30.6 µM (active)
Cc1nn(-c2cc(NS(C)(=O)=O)c(Cl)cc2Cl)c(=O)n1C(F)F,Potency,[1],inactive
same,Potency,[2],inactive
same,Potency,[3],inactive
same,Potency,[16],inactive
same,Potency,[4],inactive
same,Potency,[17],inactive
same,Potency,[6],inactive
same,Potency,[18],inactive
same,Potency,[9],inactive
same,Potency,[10],inactive
same,Potency,[11],inactive
same,Potency,[13],inactive
same,Potency,[14],inactive
Fc1ccc(C(OCCN2CCN(CCCc3ccccc3)CC2)c2ccc(F)cc2)cc1,Potency,[1],29.8 µM (active)
same,Potency,[2],23.7 µM (active)
same,Potency,[3],8.41 µM (active)
same,outcome,[20],inactive
same,Potency,[16],inactive
same,Potency,[4],inactive
same,Potency,[5],18.8 µM (active)
same,Potency,[17],21.1 µM (active)
same,Potency,[6],inactive
same,Potency,[18],5310 nM (active)
same,Potency,[9],26.6 µM (active)
same,Potency,[10],26.6 µM (active)
same,Potency,[11],26.6 µM (active)
same,Potency,[12],inactive
same,Potency,[13],inactive
